PubChem BioAssay AID431 (Sanford-Burnham Center for Chemical Genomics, 2006)
The whole screen tested about 63,000 compounds, of which about 1,100 (1.7%) were called active.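 Rule for the calls: active = compounds whose percent cytotoxicity in the single-dose primary screen, scaled between solvent and toxic-drug controls, exceeds 50; inactive = the rest.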 Only a selection was taken, and actives are over-represented in it overall. Results with a measured potency or affinity are listed apart.

assay: cytotoxicity in KRAS-transformed pancreatic duct cells, primary screen, cell-based, fluorescence, HTS (AID 431); settings: HPDE-C7K KRASV12 cells, Alamar Blue viability, 48 h; at 10 µM; active compounds read high;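 note: 0% = DMSO solvent wells and 100% = doxorubicin-treated wells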

Structure (SMILES)	cytotoxicity
CCc1ccc(-c2cn3nc(C)c(C)nc3n2)cc1	-7.6% (inactive)
O=S(=O)(NCCc1ccccn1)c1ccc(F)c(F)c1	-21.4% (inactive)
CCN(CC)c1ccc2cc(C(=O)Nc3ccccn3)c(=O)oc2c1	18.9% (inactive)
CC(C)NC(=O)CN(C(=O)CCC(=O)Nc1ccccn1)c1ccc(F)c(Cl)c1	2.5% (inactive)
CC[C@H](C)C(=O)O[C@H]1C[C@@H](C)C=C2C=C[C@H](C)[C@H](CC[C@@H]3C[C@@H](O)CC(=O)O3)[C@H]21	55.1% (active)
Fc1ccc(CN2CCCCCCC2)c(F)c1	4.9% (inactive)
Fc1cc2ncn(Cc3ccccc3)c2cc1F	-20.3% (inactive)
Cc1cc(Cl)ccc1OCc1nc(-c2ccc(O)cc2)n[nH]1	86.2% (active)
CC(O)c1ccc2c(c1)OCCOCCN(C)CCOCCO2 (stereo not given)	-3.4% (inactive)
Cn1c(NCCO)nc2c(c1=O)C1(CCCCC1)Cc1ccccc1-2	10.5% (inactive)
O=C(O)CCC(=O)OCC1CCCO1 (stereo not given)	-8.8% (inactive)
O=C(Cc1cn2ccsc2n1)NCc1ccccc1	-14.8% (inactive)
CC1=CC(C)C2C(=O)N(CCC[N+](C)(C)C)C(=O)C2C1 (stereo not given)	14.9% (inactive)
O=C1NC2(CCCCC2)N=C1c1ccccc1	0.3% (inactive)
O=C(OCc1ccccc1Cl)c1ccc(-n2cnnc2)cc1	-8% (inactive)
CC(C)(C)C1CCc2onc(C(=O)Nc3cnn(Cc4ccc(F)cc4)c3)c2C1 (stereo not given)	81.6% (active)
CC(=O)Nc1nonc1NC(C)=O	-9.1% (inactive)
CCCCS(=O)(=O)/C=C\C1C2C=CC(C2)C1S(=O)(=O)CCCC (stereo not given)	-2.6% (inactive)
C=CCc1c(C)c(C#N)c2nc3ccccc3n2c1NCCN(C)C	5.5% (inactive)
O=C(Nc1ccc(C(=O)Oc2ccccc2)c(O)c1)c1ccco1	-1.3% (inactive)
O=C(O)CCn1[nH]c(=O)ccc1=O	-18.2% (inactive)
COC(=O)c1ccc(NS(=O)(=O)c2ccc(OC)cc2)cc1	-10.3% (inactive)
CC(C)(C)NC(=O)Nc1ccccc1C(N)=O	-1.1% (inactive)
Cc1cc(OCCOCCN(C)CCO)cc(C)c1Cl	16.8% (inactive)
CC1CC(C)CN(S(=O)(=O)c2ccc(C(=O)Nc3nnc(-c4cccs4)o3)cc2)C1 (stereo not given)	56.6% (active)

Structure (SMILES)	cytotoxicity
CC1(C)OC(=O)C2(Cc3ccccc3N3CCCCC32)C(=O)O1 (stereo not given)	-0.5% (inactive)
N#Cc1c(NC(=O)CSc2nnnn2C2CCCCC2)sc2c1CCCC2	-26.1% (inactive)
COc1cc(NC(=O)C2C3C=CC(C3)C2C(=O)O)c(OC)cc1Cl (stereo not given)	2.1% (inactive)
C/C=C(\CS(=O)(=O)c1ccccc1)S(=O)(=O)c1ccccc1	42.2% (inactive)
COc1ccccc1OCCNC(=O)c1cccs1	-0.7% (inactive)
COc1cccc(OCc2nc3ccccc3[nH]2)c1	10.6% (inactive)
COc1ccc(OC)c2sc(N3CCN(c4ccccc4)CC3)nc12	15.9% (inactive)
Cc1ccccc1NC(=O)N1C2CCCC1CC(NC(=O)C1CC1)C2 (stereo not given)	54.6% (active)
CCC(=O)O[C@@H]1CC(=O)O[C@H](C)CC=CC=C[C@@H](O)[C@H](C)C[C@H](CC=O)[C@H](O[C@H]2O[C@H](C)[C@@H](O[C@H]3C[C@@](C)(O)[C@@H](OC(=O)CC)[C@H](C)O3)[C@H](N(C)C)[C@H]2O)[C@H]1OC	-0.4% (inactive)
CN1CCN(S(=O)(=O)c2ccc(NC(=O)c3cccs3)cc2)CC1	-16.7% (inactive)
Cc1n[nH]c(C)c1S(=O)(=O)N1CCN(c2ccccn2)CC1	7.4% (inactive)
O=C(COc1ccc(Cl)cc1Cl)NCCCn1ccnc1	1.3% (inactive)
CCOC(=O)C1=C(N)Oc2cc(C)oc(=O)c2C1c1cccnc1 (stereo not given)	4.4% (inactive)
CCCc1ccc(Oc2cn[nH]c2-c2ccc(O)cc2O)cc1	29.1% (inactive)
COc1cccc(-c2nc(NCC3CCCO3)c3ccccc3n2)c1O (stereo not given)	55.1% (active)
CCc1sc(C(=O)NC)cc1Br	-2.9% (inactive)
COCCn1c(SCC(=O)Nc2ccccc2)nc2c1c(=O)[nH]c(=O)n2C	-3.2% (inactive)
CCn1c2ccccc2c2cc(N)ccc21	22.9% (inactive)
O=C(Nc1nc(-c2ccco2)cs1)c1ccccc1	20.8% (inactive)
CC(C)CN(CC(C)C)S(=O)(=O)N1CCC(C(=O)NCCN2CCOCC2)CC1	-24.9% (inactive)
CC(C)Oc1ccc2c(=O)c(-c3ccccc3)coc2c1	53.7% (active)
Cc1onc(-c2ccccc2)c1C(=O)Nc1ccccc1N1CCOCC1	4.2% (inactive)
O=C(Nc1cccc(NC(=O)N2CCN(c3ccccc3)CC2)c1)N1CCN(c2ccccc2)CC1	61.3% (active)
COc1ccc(S(=O)(=O)N2CCCCC2)cc1C(C)C	-10.6% (inactive)
Cc1ccc(S(=O)(=O)Nc2ccc3c(c2)nc2n3CCN(Cc3ccccc3)C2)cc1	6.9% (inactive)
